The panel holds about 83,000 compounds, 20% with a hit somewhere; the sample as a whole holds those more often.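 The endpoint reported here, percent growth, reads 100 for growth as untreated, 0 for no net growth and -100 for all cells dead.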 Unmarked numbers belong to inactive results. Active and inactive are the calls of the source.
tested on: OVCAR-3 ovarian; assay: NCI-60 one-dose screen, 48 h (100 = growth as untreated, 0 = no growth, -100 = all killed); details: 10 µM unless noted
Method: Growth inhibition of the OVCAR-3 human tumor cell line is measured as a screen for anti-cancer activity. Cells are grown in 96 well plates and exposed to the test compound for 48 hours. Compounds are tested at a single concentration, which is 10^-5 M for most compounds. The reported endpoint is percent growth (GI% or GIPRCNT), where numbers from 0 - 100% represent growth inhibition, and numbers from -100% - 0 represent cell death. For example, a value of 40 represents 60% growth inhibition. A value of 0 means no net growth occurred over the course of the experiment. A value of -40 indicates 40% of cells at the beginning of the experiment died by the end of the experiment. A value of -100 means all cells are dead at the end of the experiment.
NCI-60 Human Tumor Cell Lines Screen was performed using the standard one-dose NCI protocol, which is described in more detail at https://dtp.cancer.gov/discovery_development/nci-60/default.htm.
Compounds with GIPRCNT values below 10 were considered active. Activity score was based on GIPRCNT using the following formula: […]
Score is 0 for GIPRCNT values of 100 or above, 50 for GIPRCNT values of 0, and 100 for GIPRCNT values of -100.

Going from `CN(C)C1CCN(Cc2ccc(NC(=O)c3cncc(C#Cc4cnc(N)c5ncccc45)c3)cc2C(F)(F)F)CC1` to `C=CC(=O)NCc1ccc(Nc2nccc(-c3ccc(N4CCCC4)c(C#N)c3)n2)cc1`, the growth falls from 97.9% to 33.4%.

Compared with `COP(=O)(OC)C(C)(C)CC(=O)CC(C#N)(C#N)C(C#N)C#N`, `COC(=O)/C(CCC=C(C)C)=C1\[C@@H](OC(C)=O)C[C@@]2(C)[C@H]1C[C@@H](O)[C@H]1[C@@]3(C)CC[C@H](NCCN)[C@@H](C)[C@@H]3CC[C@@]12C` is lower in growth: 114% for the first, 83.8% for the second.

First: CN1CCN(C(=O)OCc2ccc3c(Cl)cc(Cl)c(O)c3n2)CC1
Second: Cc1cccc(N2CCN(CC(O)COc3ccc(Cl)cc3)CC2)c1 (stereo not given)
The growth of the first is lower: 50.9% for the first, 111% for the second.

Going from `Clc1ccc2c(c1)N(c1ncnc3ccc(-c4cnc5[nH]ncc5c4)cc13)CC2` to `C#Cc1cccc(Nc2ncnc3ccc(-c4cnc(N)nc4)cc23)c1`, the growth falls from 24.5% to 24.1%.

`O=C1c2c(c3c4ccccc4[nH]c3c3ccc4ccccc4c23)C(=O)N1CCN1CCCCC1` and `O=C(Nn1c2c(sc1=NCc1ccccc1)C(=O)c1ccccc1C2=O)c1cc2ccc1CCc1ccc(cc1)CC2` are the same in growth: 51.1% for the first, 51.1% for the second.

Compared with `COC(=O)c1n[nH]c2ccc3nc(-c4cn[nH]c4C(F)(F)F)c4c(c3c12)CCCC4`, `CNC(=O)c1cc(Oc2ccc3nc(NC(C)=O)sc3c2)ccn1` is higher in growth: 56.4% for the first, 105% for the second.

Going from `CS(=O)(=O)c1cccc(-c2c(-c3cccc(OS(N)(=O)=O)c3)nc3sccn23)c1` to `COc1ccc(-c2csc(NC(=O)CSc3nc(-c4ccccc4)cc(=O)[nH]3)n2)cc1`, the growth falls from 106% to 72%.

First: C=C(C)[C@@H]1CC[C@]2(C)[C@H](CC=C3[C@@H]4[C@H](C)[C@@H](C)CC[C@]4(CO)CC[C@]32C)[C@@]1(C)CCCN
Second: CC1(C)c2[nH]c3ccccc3c2C[C@]2(C)[C@H]3CC=C4[C@@H]5C[C@@](C)(C(N)=O)CC[C@]5(C)CC[C@@]4(C)[C@]3(C)CC[C@@H]12
The growth of the first is lower: 20.1% for the first, 58.3% for the second.

Compared with `CC1=C(CCC(C)N(C)Cc2ccc(OCCCN3CCCC3)cc2)C(C)(C)CCC1` (stereo not given), `CCCNC(=O)Oc1ccc(/C(=C(/C)Cc2ccc(OC)cc2)c2ccc(OCCCN(C)C)cc2)cc1` is higher in growth: 23.6% for the first, 94.3% for the second.

Compared with `Cc1nc2ncnc(Cl)c2[nH]1`, `O=C(CCc1nnc(Cn2cnc3nc[nH]c3c2=O)o1)c1nc2ncccc2[nH]1` is lower in growth: 108% for the first, 104% for the second.

Going from `Cc1ccc(C(C(N)=O)C(C(N)=O)c2ccccc2)cc1` (stereo not given) to `CC(C)c1ccc(NC(=O)Nc2ccc(NC(=O)CCCC(=O)NOCc3ccccc3)cc2)cc1`, the growth falls from 114% to 94%.

Compared with `CC(=O)OC[C@]12CCC(C)(C)C[C@H]1[C@@]1(O)[C@H](O)C[C@@H]3[C@@]4(C)CCCNC(C)(C)[C@@H]4CC[C@@]3(C)[C@]1(C)CC2`, `C=C(C)[C@@H]1CC[C@]2(C(=O)OC)CC[C@]3(C)[C@H](CC[C@@H]4[C@@]5(C)C/C(=C/NC(N)=S)C(=O)C(C)(C)[C@@H]5CC[C@]43C)[C@@H]12` is lower in growth: 119% for the first, 88.5% for the second.

Going from `Oc1c(Cl)cc(Cl)cc1/C=N/Nc1nnc(N/N=C/c2cc(Cl)cc(Cl)c2O)c2ccccc12` to `O=C(CSc1nnc2n1S(=O)(=O)c1ccccc1N2c1ccccc1)Nc1nc2ccc(F)cc2s1`, the growth rises from 14.1% to 106%.

First: CCCCCCCCCCCCCCCCCCOc1ccccc1CC(=O)NCC[N+]1(C)CCCC1
Second: CCCCN[C@H]1CC[C@@]2(C)[C@@H](CC[C@@]3(C)[C@H]2[C@H](O)C[C@H]2/C(=C(\CCC=C(C)C)C(=O)OC)[C@@H](OC(C)=O)C[C@@]23C)[C@@H]1C
The growth of the first is lower: 39% for the first, 106% for the second.

In the case of `N#Cc1cnc(NCCc2ccncc2)nc1-n1cnc2ccccc21`, the growth is reported as 76.7%.

For `C/C(=N\NC(=O)c1ccccc1O)c1cccc(/C(C)=N/NC(=O)c2ccccc2O)n1`, the growth was 9.77% (active).
For `COC(=O)c1c2c(c(C)[n+]([O-])c1C)C(=O)C=C(NCc1ccc(OC)cc1)C2=O`, the growth was -40.5% (active).
With `Cc1ccc2c3c(c(=O)[nH]c2c1)C1(C(C#N)=C(N)O3)c2cc(Br)ccc2-c2ccc(Br)cc21` the growth was -40.1% (active).
In the case of `CCc1ccc(C(=O)/C=C/C23c4ccccc4C(c4ccccc42)C2C(=O)NC(=O)C23)cc1` (stereo not given), the growth is reported as -59.7% (active).
In the case of `CCOC(=O)C#Cc1c(C(=O)OCC)nnn1[C@@H]1O[C@H](CO)[C@H]2OC3(CCCCC3)O[C@H]21`, the growth is reported as 4.07% (active).
With `Nc1nc(=S)c2ncn(C3OC(COP(=O)(O)O)C(O)C3O)c2[nH]1` (stereo not given) the growth was 7.25% (active).
`Fc1ccc(Nc2nc3nonc3nc2Nc2ccc(I)cc2)cc1` was tested, and the growth was 9.78% (active).
For `O=C1c2cccnc2C(=O)c2c1c(C(=O)NCCn1ccnc1)c1ccccn21`, the growth was 3.37% (active).
For `CCC(=C(c1ccc(OCCN2CCCC2)cc1)c1ccc(OCCN2CCCC2)cc1)c1ccc(Cl)cc1`, the growth was -57.6% (active).
With `CN1CCN(C(=O)c2ccc(NC(=O)Nc3ccc(-c4nc(N5CCOCC5)c5cccn5n4)cc3)cc2)CC1` the growth was -5.24% (active).
With `COC(C(=O)[C@@H](O)[C@@H](C)O)[C@@H]1Cc2cc3cc(O[C@H]4C[C@@H](O[C@H]5C[C@@H](O)[C@H](O)C(C)O5)[C@H](O)C(C)O4)c(C)c(O)c3c(O)c2C(=O)[C@H]1O[C@H]1C[C@@H](O[C@H]2C[C@@H](O[C@H]3C[C@@H](O)[C@H](OC)C(C)O3)[C@@H](O)C(C)O2)[C@H](O)C(C)O1` (stereo not given in full) the growth was 5.62% (active).

Reference: PubChem BioAssay (NCI)
